# Test results reported in the supplement of paper PMC6992640.
# ± gives the standard deviation of the averaged measurements.
# Key:
# [1] = system: HCI11 (cells of an ER-positive luminal breast cancer xenograft); experiment: cell viability (% of vehicle); higher = less cytotoxic; settings: 10 µM; 72 h
# [2] = system: HCI01 (cells of a triple-negative basal-like breast cancer xenograft); experiment: cell viability of combination (% of vehicle); higher = less cytotoxic; settings: 1 µM; 72 h; partner dose: 10 nM
# Procedure: (§1)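 PDX cells were treated for 72 h with each drug at 1 µM plus carfilzomib (10 nM; 100 nM for WHIM2). Luciferase viability is expressed as percent of vehicle.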
# [3] = system: UCD52 (cells of a triple-negative basal-like breast cancer xenograft); experiment: as above; settings: 1 µM; 72 h; partner dose: 10 nM
# Procedure: as §1
# [4] = system: HCI09 (cells of a triple-negative luminal androgen receptor type breast cancer xenograft); experiment: cell viability (% of vehicle); higher = less cytotoxic; settings: 10 µM; 72 h
# [5] = system: HCI16 (cells of a triple-negative basal-like breast cancer xenograft); experiment: as above; settings: 10 µM; 72 h
# [6] = system: UCD52; experiment: as above; settings: 10 µM; 72 h
# [7] = system: HCI13 (cells of an ER-positive luminal breast cancer xenograft); experiment: as above; settings: 10 µM; 72 h
# [8] = system: WHIM2 (cells of a triple-negative basal-like breast cancer xenograft); experiment: as above; settings: 10 µM; 72 h
# [9] = system: HCI03 (cells of an ER-positive luminal breast cancer xenograft); experiment: as above; settings: 10 µM; 72 h
# [10] = system: WHIM30 (cells of a triple-negative basal-like breast cancer xenograft); experiment: cell viability of combination (% of vehicle); higher = less cytotoxic; settings: 1 µM; 72 h; partner dose: 10 nM
# Procedure: as §1
compound,measurement,setting,value
COc1cccc(-c2ccc(NC(=O)C3=C(C(=O)O)CCC3)c(F)c2)c1 [Vidofludimus],cell viability,[1],99.5
COc1ccccc1OCCNCC(O)COc1cccc2[nH]c3ccccc3c12 (configuration not stated) [Carvedilol] + CC(C)C[C@H](NC(=O)[C@H](CCc1ccccc1)NC(=O)CN1CCOCC1)C(=O)N[C@@H](Cc1ccccc1)C(=O)N[C@@H](CC(C)C)C(=O)[C@@]1(C)CO1 [Carfilzomib],cell viability of combination,[2],76.8
same,cell viability of combination,[3],61.4
CC(=O)Oc1ccccc1C(=O)Nc1ncc([N+](=O)[O-])s1 [Nitazoxanide],cell viability,[4],161 ± 140
same,cell viability,[1],168
same,cell viability,[5],128
same,cell viability,[6],154 ± 8.6
CCCCc1nc2cc(C=CC(=O)NO)ccc2n1CCN(CC)CC [Pracinostat (SB939)],cell viability,[4],56.2 ± 49
same,cell viability,[1],6.31
same,cell viability,[7],88.1 ± 21
same,cell viability,[8],64.9 ± 4.9
CC[C@@]1(O)C(=O)OCc2c1cc1n(c2=O)Cc2cc3c(CN(C)C)c(O)ccc3nc2-1 [Topotecan] + CC(C)C[C@H](NC(=O)[C@H](CCc1ccccc1)NC(=O)CN1CCOCC1)C(=O)N[C@@H](Cc1ccccc1)C(=O)N[C@@H](CC(C)C)C(=O)[C@@]1(C)CO1 [Carfilzomib],cell viability of combination,[2],56.9
same,cell viability of combination,[3],57.9
Cl.Clc1ccccc1CN1CCc2sccc2C1 [Ticlopidine HCl] + CC(C)C[C@H](NC(=O)[C@H](CCc1ccccc1)NC(=O)CN1CCOCC1)C(=O)N[C@@H](Cc1ccccc1)C(=O)N[C@@H](CC(C)C)C(=O)[C@@]1(C)CO1 [Carfilzomib],cell viability of combination,[2],78.4
same,cell viability of combination,[3],58.7
CC(C)C[C@H](NC(=O)[C@H](Cc1ccccc1)NC(=O)c1cnccn1)B(O)O [Bortezomib] + CC(C)C[C@H](NC(=O)[C@H](CCc1ccccc1)NC(=O)CN1CCOCC1)C(=O)N[C@@H](Cc1ccccc1)C(=O)N[C@@H](CC(C)C)C(=O)[C@@]1(C)CO1 [Carfilzomib],cell viability of combination,[2],28.8
same,cell viability of combination,[3],15.5
C[C@H]1O[C@@H](O[C@H]2[C@@H](O)C[C@H](O[C@H]3[C@@H](O)C[C@H](O[C@H]4CC[C@@]5(C)[C@H](CC[C@@H]6[C@@H]5C[C@@H](O)[C@]5(C)[C@@H](C7=CC(=O)OC7)CC[C@]65O)C4)O[C@@H]3C)O[C@@H]2C)C[C@H](O)[C@@H]1O [Digoxin] + CC(C)C[C@H](NC(=O)[C@H](CCc1ccccc1)NC(=O)CN1CCOCC1)C(=O)N[C@@H](Cc1ccccc1)C(=O)N[C@@H](CC(C)C)C(=O)[C@@]1(C)CO1 [Carfilzomib],cell viability of combination,[2],40.7
same,cell viability of combination,[3],16.9
O=c1c(-c2ccc(O)cc2)coc2cc(O)cc(O)c12 [Genistein],cell viability,[9],160
same,cell viability,[1],129
same,cell viability,[5],183
same,cell viability,[6],189 ± 34
same,cell viability,[8],121 ± 5.2
Cc1[nH]c2ccccc2c1CCNCc1ccc(C=CC(=O)NO)cc1 [Panobinostat (LBH589)],cell viability,[9],130
same,cell viability,[4],68.3 ± 34
same,cell viability,[7],45 ± 8.7
same,cell viability,[8],36.5 ± 3
Cc1c(Cl)cccc1Nc1ccccc1C(=O)O [Tolfenamic Acid] + CC(C)C[C@H](NC(=O)[C@H](CCc1ccccc1)NC(=O)CN1CCOCC1)C(=O)N[C@@H](Cc1ccccc1)C(=O)N[C@@H](CC(C)C)C(=O)[C@@]1(C)CO1 [Carfilzomib],cell viability of combination,[2],74.7
same,cell viability of combination,[3],69.7
COc1cc2nccc(Oc3ccc(NC(=O)NC4CC4)c(Cl)c3)c2cc1C(N)=O [Lenvatinib (E7080)] + CC(C)C[C@H](NC(=O)[C@H](CCc1ccccc1)NC(=O)CN1CCOCC1)C(=O)N[C@@H](Cc1ccccc1)C(=O)N[C@@H](CC(C)C)C(=O)[C@@]1(C)CO1 [Carfilzomib],cell viability of combination,[2],97.9
same,cell viability of combination,[3],38.2
Cl.O.O=C1Cc2cc(CCN3CCN(c4nsc5ccccc45)CC3)c(Cl)cc2N1 [Ziprasidone hydrochloride monohydrate] + CC(C)C[C@H](NC(=O)[C@H](CCc1ccccc1)NC(=O)CN1CCOCC1)C(=O)N[C@@H](Cc1ccccc1)C(=O)N[C@@H](CC(C)C)C(=O)[C@@]1(C)CO1 [Carfilzomib],cell viability of combination,[2],79.6
same,cell viability of combination,[3],64.2
CC(NCc1ccc(OCc2cccc(F)c2)cc1)C(N)=O.CS(=O)(=O)O (configuration not stated) [Safinamide Mesylate],cell viability,[1],161
same,cell viability,[7],191 ± 36
same,cell viability,[6],190 ± 11
same,cell viability,[8],184 ± 45
CN(C)CC=CC(=O)Nc1cc2c(Nc3ccc(F)c(Cl)c3)ncnc2cc1OC1CCOC1.O=C(O)C=CC(=O)O.O=C(O)C=CC(=O)O (configuration not stated) [Afatinib dimaleate] + CC(C)C[C@H](NC(=O)[C@H](CCc1ccccc1)NC(=O)CN1CCOCC1)C(=O)N[C@@H](Cc1ccccc1)C(=O)N[C@@H](CC(C)C)C(=O)[C@@]1(C)CO1 [Carfilzomib],cell viability of combination,[2],86.1
same,cell viability of combination,[3],26.6
CN(C)c1ccc(O)c2c1CC1CC3C(N(C)C)C(=O)C(C(N)=O)=C(O)C3(O)C(=O)C1=C2O.Cl (configuration not stated) [Minocycline HCl] + CC(C)C[C@H](NC(=O)[C@H](CCc1ccccc1)NC(=O)CN1CCOCC1)C(=O)N[C@@H](Cc1ccccc1)C(=O)N[C@@H](CC(C)C)C(=O)[C@@]1(C)CO1 [Carfilzomib],cell viability of combination,[2],83.9
same,cell viability of combination,[3],65.9
CCC(NC(=O)C(C)NC)C(=O)N1CC(O)CC1Cc1c(-c2[nH]c3cc(F)ccc3c2CC2CC(O)CN2C(=O)C(CC)NC(=O)C(C)NC)[nH]c2cc(F)ccc12 (configuration not stated) + CC(C)C[C@H](NC(=O)[C@H](CCc1ccccc1)NC(=O)CN1CCOCC1)C(=O)N[C@@H](Cc1ccccc1)C(=O)N[C@@H](CC(C)C)C(=O)[C@@]1(C)CO1 [Carfilzomib],cell viability of combination,[2],61.9
same,cell viability of combination,[3],43
COCCn1c2c([n+](Cc3cnccn3)c1C)C(=O)c1ccccc1C2=O.[Br-] + CC(C)C[C@H](NC(=O)[C@H](CCc1ccccc1)NC(=O)CN1CCOCC1)C(=O)N[C@@H](Cc1ccccc1)C(=O)N[C@@H](CC(C)C)C(=O)[C@@]1(C)CO1 [Carfilzomib],cell viability of combination,[2],25.5
same,cell viability of combination,[3],17.4
same,cell viability of combination,[10],6.3
CS(=O)(=O)O.Cc1c(O)cccc1C(=O)NC(CSc1ccccc1)C(O)CN1CC2CCCCC2CC1C(=O)NC(C)(C)C (configuration not stated) [Nelfinavir Mesylate] + CC(C)C[C@H](NC(=O)[C@H](CCc1ccccc1)NC(=O)CN1CCOCC1)C(=O)N[C@@H](Cc1ccccc1)C(=O)N[C@@H](CC(C)C)C(=O)[C@@]1(C)CO1 [Carfilzomib],cell viability of combination,[2],80.3
same,cell viability of combination,[3],57.2
same,cell viability of combination,[10],26.7
COc1cc2nccc(Oc3ccc(NC(=O)Nc4cc(C)on4)c(Cl)c3)c2cc1OC [Tivozanib (AV-951)] + CC(C)C[C@H](NC(=O)[C@H](CCc1ccccc1)NC(=O)CN1CCOCC1)C(=O)N[C@@H](Cc1ccccc1)C(=O)N[C@@H](CC(C)C)C(=O)[C@@]1(C)CO1 [Carfilzomib],cell viability of combination,[2],97.5
same,cell viability of combination,[3],48.9
